# Experimental data as given in the supplement of paper PMC3334620.
# Whole data set: some 33,000 sequences, median “E-score (-0.5 to 0.5)” near -0.015, cut for the highest 2% near 0.3. The sample as a whole holds a higher share of the highest values than the screen did.
# Biological target: T1, Abf1 (UniProt P14164)
# T1 sequence: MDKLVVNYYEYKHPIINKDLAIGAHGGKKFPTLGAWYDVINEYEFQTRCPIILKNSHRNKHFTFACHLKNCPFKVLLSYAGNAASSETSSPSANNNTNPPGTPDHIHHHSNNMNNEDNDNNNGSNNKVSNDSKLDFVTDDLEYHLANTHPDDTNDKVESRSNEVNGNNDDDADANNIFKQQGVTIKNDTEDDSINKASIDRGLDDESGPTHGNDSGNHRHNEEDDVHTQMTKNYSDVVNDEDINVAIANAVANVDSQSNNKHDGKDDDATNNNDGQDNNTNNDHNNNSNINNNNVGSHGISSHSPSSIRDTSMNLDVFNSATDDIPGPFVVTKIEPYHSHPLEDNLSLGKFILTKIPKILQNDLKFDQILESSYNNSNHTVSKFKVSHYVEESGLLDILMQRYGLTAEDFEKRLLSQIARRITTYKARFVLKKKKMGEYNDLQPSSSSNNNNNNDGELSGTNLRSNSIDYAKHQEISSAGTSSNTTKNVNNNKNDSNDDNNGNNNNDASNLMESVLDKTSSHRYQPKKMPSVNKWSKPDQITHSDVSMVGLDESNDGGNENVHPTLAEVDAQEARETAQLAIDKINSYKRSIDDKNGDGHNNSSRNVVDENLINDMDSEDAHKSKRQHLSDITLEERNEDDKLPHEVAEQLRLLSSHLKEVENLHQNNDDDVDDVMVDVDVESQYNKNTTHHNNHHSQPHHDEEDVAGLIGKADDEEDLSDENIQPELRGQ
# Experiment: PBM E-score (8-mer binding enrichment) (E-score (-0.5 to 0.5)); higher = stronger / more preferred TF binding
# Conditions: protein concentration: 200 nM; construct: GST-full length
# Experimental: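 Universal 'all 10-mer' protein binding microarrays (Agilent AMADID 015681) probed with GST-tagged S. cerevisiae TFs (full-length or DBD) made by in vitro transcription/translation (PURExpress), about 100-200 nM. Bound TF was detected with fluorescent anti-GST. Each ungapped 8-mer (which stands for itself and its reverse complement) is scored by the PBM enrichment score (E-score), a modified Wilcoxon-Mann-Whitney statistic from -0.5 to +0.5, computed with the Universal PBM Analysis Suite. Scale: above 0.35 generally sequence-specific binding.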
row,Sequence,PBM E-score
1,ACCAAAAC,0.0329
2,CTTAGTGC,-0.0935
3,AATACTAT,-0.00924
4,AAGTTGTG,-0.0478
5,CGGCCCGC,-0.121
6,TCCGTGCA,0.312
7,TAATCGGA,0.0729
8,ATGTGATC,0.18
9,ATCACGTC,0.336
10,CTACGAAC,0.275
11,GATGGGAC,-0.154
12,ACTCGTAA,0.173
13,AGCCCACA,-0.0569
14,ATAATTAC,0.261
15,ACAGACGA,0.236
16,ACATTGAG,-0.169
17,CCGAACGG,-0.0461
18,ATGAAGAG,0.0548
19,CTGACACA,-0.208
20,GGTATATA,0.161
21,TACGGCAA,0.301
22,GCGTATAA,0.154
23,GAGACATA,0.0808
24,ATGTGAAG,0.164
25,GATCACGA,0.301
26,AACTATAT,0.205

row,Sequence,PBM E-score
1,CTCGTTGA,0.0588
2,ACGTATAA,0.304
3,GCCATCAC,-0.121
4,CGTATATC,0.255
5,GCGATATA,0.368
6,TCAACGCA,-0.00848
7,CGTCATTA,0.327
8,CGTCATAC,0.316
9,CGACGTAC,0.322
10,TAGGCCGA,-0.106
11,CCACGAAA,0.216
12,CACGGTGA,0.308
13,ATCCACAA,-0.138
14,ACGGCAAT,0.277
15,ACGCTAGT,0.043
16,AAAAGATA,0.182
17,GGGTGACA,0.257
18,GAAACGAC,0.153
19,ACCTCTGG,-0.129
20,TCCGTTAA,0.0849
21,ATGTCATA,0.176
22,CTCGTCAG,0.182
23,CGGAGAAC,-0.184
24,ATATACCG,0.268
25,ACAGTTGA,-0.00384
26,GCCGAAAA,0.173

row,Sequence,PBM E-score
1,CTAATCAC,0.251
2,ACACAAAC,0.0247
3,GAGTGATA,0.424
4,ATATCCAA,0.149
5,AGATAAGA,0.194
6,AATAAATT,0.313
7,GACATTAA,0.227
8,GTATATGA,0.12
9,ACATTAGA,0.0369
10,CGTGTAAC,0.237
11,TACGATAA,0.179
12,CAATGCCC,-0.0566
13,AGCGTTTA,-0.153
14,ACGATATA,0.289
15,ACATCATA,0.169
16,CCCCAGGA,-0.301
17,ACGAACGT,0.289
18,CCGTAGAA,0.298
19,CTGGGTAA,-0.0825
20,CCGTATGA,0.408
21,ACAACGCT,-0.0795
22,GGAGGAAA,-0.252
23,AACACGAA,0.205
24,CAGCTTAA,-0.00327
25,TCTTGTAA,0.0644
26,GAAGTGAC,0.411

row,Sequence,PBM E-score
1,ACGACTAT,0.298
2,GATCGACA,0.013
3,AACGGACC,-0.168
4,AAAGTGAA,-0.0183
5,CATGAACC,-0.00224
6,CCTGGAAC,-0.0203
7,TCTCGTAA,0.306
8,GCCGTAGC,0.0651
9,ACGTGATC,0.261
10,CTTCGACC,-0.0331
11,CGACGCGA,-0.0138
12,AGTGTGGA,-0.0464
13,ATATAAAC,0.0743
14,CTCATTAA,0.148
15,ACGATGAA,0.2
16,ATTGTGGG,-0.127
17,CGTCGTAA,0.392
18,AGGTAGAC,-0.249
19,ATATCGCA,0.144
20,ACTCGATA,0.199
21,CAAATGAA,-0.155
22,TATCGTCA,0.33
23,AAAACGAT,0.326
24,ATACGTAC,0.165
25,GAATCCCA,-0.00947
26,CAATCTAC,-0.0654

row,Sequence,PBM E-score
1,AATCGTAG,0.197
2,AACCACAT,0.182
3,CGAGTGAG,-0.011
4,AATGCTCC,-0.223
5,CAAGTTGA,-0.187
6,ACGGCGAA,0.343
7,ATAATTAT,0.303
8,CCGGGTGA,0.12
9,AAATCAAT,0.142
10,AGGGAACT,-0.244
11,AGATTTAG,0.0517
12,ATCGCGAT,0.411
13,TCATGGGA,-0.042
14,CGATATTA,0.326
15,AAAAGTTA,0.151
16,AAGGACAT,0.0941
17,AACGTACA,0.0978
18,GGTCCTGA,-0.0764
19,GGGATATA,-0.045
20,GAGATACA,0.146
21,AAGTACGA,0.151
22,AGTGATAC,0.385
23,GACGAAAA,0.337
24,CCGTTTTA,0.203
25,AGTGATTC,0.207
26,ACATCAGT,-0.0164

row,Sequence,PBM E-score
1,GCGTGAGA,0.168
2,GGGAACCA,-0.249
3,TCGTGAAA,0.205
4,AGTGGATC,-0.0658
5,CGTGATCC,-0.0112
6,CTAAGCGC,-0.121
7,AAGATGAT,0.304
8,CTCGTGAA,0.224
9,GAGATCTA,-0.121
10,GGAATACA,-0.0854
11,ATACCCCA,0.0583
12,ACGACATC,0.303
13,ATATCAAA,0.0352
14,AGACCGAC,-0.00992
15,AAGTGACA,0.394
16,ATCACCAT,0.254
17,CTCGTGCA,0.124
18,ACGTACAG,-0.0233
19,CCGCACGC,-0.186
20,TCGTGACA,0.354
21,GAATGCCC,-0.0158
22,ATTAGTGA,0.365
23,ACCCACGA,0.287
24,TAAGATCA,0.314
25,GATCACAC,0.118
26,ATAATGAG,0.117

row,Sequence,PBM E-score
1,ATTCACGA,0.235
2,GCATATCA,0.319
3,CTCCATGC,-0.265
4,GTAAACCA,-0.0676
5,ACGATCGT,0.319
6,GCAACTCC,-0.257
7,AAGTGAGA,0.0815
8,AACGATAC,0.32
9,CACGAGAG,0.0678
10,AGATGCCC,-0.144
11,ATTTCTTG,0.167
12,AAGCGCCA,-0.247
13,ATCGCGAA,0.199
14,AGCTACCC,-0.0429
15,CGACCTCA,0.00561
16,ATACGACG,0.341
17,AATGGTCC,-0.0212
18,GCAAGCGC,-0.201
19,CCGAACCA,-0.231
20,CCCGAGCC,-0.299
21,GTGATGAA,0.207
22,GACGGCAA,0.246
23,AGTGGCGA,0.0606
24,AGACATCG,0.111
25,CAAAGTGA,0.28
26,ATTATACA,0.0365

row,Sequence,PBM E-score
1,CTGTGCAA,0.0274
2,ACATACGG,0.3
3,AACTAGAG,-0.159
4,AATGTCAT,0.306
5,CCCTTTGA,-0.125
6,CTACGACA,0.263
7,AGTTCGTC,0.164
8,CGTGATAG,0.221
9,TCGACAAA,-0.0435
10,ATAGTATG,0.161
11,GTGTCGGA,0.0611
12,ATGACAAA,0.338
13,CCTTGGTC,-0.302
14,ATTACGGA,0.303
15,CGATATGA,0.161
16,AGCCAGAG,-0.0331
17,CGGACGCC,-0.0127
18,AGACGAAA,0.296
19,GCGTCACA,0.02
20,GGACGAAC,0.323
21,AAATACGT,0.039
22,TGTGATAA,0.297
23,CATATAAG,0.0553
24,CTGACGTC,0.137
25,GGGCTCTA,-0.22
26,AAATCACG,0.284

row,Sequence,PBM E-score
1,ATCACTTA,0.355
2,CCGACATC,0.218
3,ACATGATC,0.292
4,CTGACGAC,0.228
5,GCGAAAGC,-0.15
6,AGTGGATA,0.0619
7,CGAATTCC,-0.0103
8,CTCATCAA,0.192
9,GTGATCAA,0.392
10,TCAAGAGA,0.0894
11,CGTCGTCC,0.307
12,TGGTACCA,-0.123
13,CATGTCAC,0.383
14,ATCCACGG,0.316
15,CCTCCAGC,-0.322
16,TACGTTAA,0.132
17,GTACGACA,0.36
18,CTTCTTTA,0.12
19,CATACTGA,-0.108
